According to PubChem BioAssay:
Active and inactive are the calls of the source. Unless noted, the rule behind the calls is not given here.

Tests used:
[1] = compound effects on lung adenocarcinoma cell viability – A549, calcein-AM fluorescence, 48 h, basal, profiling panel (AID 1162); settings: higher = more signal; note: test concentration not given here
[2] = compound effects on differentiated 3T3-L1 adipocyte viability – cell-based, 3T3-L1 adipocytes, calcein-AM fluorescence, 48 h, basal, profiling panel (AID 1163); settings: 3T3-L1 adipocytes viability, higher = more signal; note: test concentration not given here
[3] = compound effects on hepatocellular carcinoma cell viability – HepG2, calcein-AM fluorescence, 48 h, basal, profiling panel (AID 1164); settings: higher = more signal; note: test concentration not given here
[4] = compound effects on multiple myeloma cell viability – MM1S, calcein-AM fluorescence, 48 h, basal, profiling panel (AID 1165); settings: higher = more signal;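 note: viability of MM1S multiple myeloma cells under basal unstimulated conditions; test concentration not given here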
[5] = calcein-AM signal in unstimulated myeloma cells – cell-based, calcein-AM fluorescence, 48 h, PK04 Diversity Set, profiling panel (AID 1166); settings: RPMI8226 myeloma viability, higher = more signal;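 note: cells grown under basal conditions without added stimulus; test concentration not given here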
[6] = JC-1 mitochondrial signal, unstimulated HepG2 cells – cell-based, JC-1 fluorescence, 24 h, 100 nL compound, profiling panel (AID 1167); settings: HepG2 mitochondrial potential, higher = more signal; note: test concentration not given here
[7] = JC-1 mitochondrial signal, unstimulated adipocytes – cell-based, JC-1 fluorescence, 3T3-L1 adipocytes, 24 h, 100 nL compound, profiling panel (AID 1168); settings: JC-1 mitochondrial fluorescence, higher = more signal, called active from +8 up or from −8 down; note: test concentration not given here
[8] = JC-1 mitochondrial signal, unstimulated myeloma cells – cell-based, JC-1 fluorescence, RPMI8226, 24 h, 100 nL compound, profiling panel (AID 1169); settings: JC-1 mitochondrial potential fluorescence, higher = more signal; note: test concentration not given here
[9] = JC-1 mitochondrial signal, unstimulated MM1S myeloma – cell-based, JC-1 fluorescence, 24 h, 100 nL compound, profiling panel (AID 1170); settings: MM1S mitochondrial potential, higher = more signal; note: test concentration not given here
[10] = resazurin metabolic signal in A549 cells – cell-based, resazurin fluorescence, 24 h, PK04 Diversity Set, profiling panel (AID 1171); settings: A549 viability, higher = more signal, called active from +8 up or from −8 down; note: test concentration not given here
[11] = resazurin metabolic signal in HepG2 cells – cell-based, resazurin fluorescence, 24 h, PK04 Diversity Set, profiling panel (AID 1172); settings: HepG2 viability, higher = more signal; note: test concentration not given here
[12] = budding yeast growth changes without added modifier – OD600, strain BY4716, 24 h, basal condition, primary screen (AID 1173); settings: S. cerevisiae BY4716 growth, OD600, 24 h; higher = more signal, called active from +8 up or from −8 down
[13] = viability profiling in MM1S myeloma cells – cell-based, resazurin fluorescence, basal, 24 h, PK04 Diversity Set, profiling panel (AID 1174); settings: higher = more signal, called active from +8 up or from −8 down; note: test concentration not given here
[14] = target: Dihydroorotate dehydrogenase (quinone), mitochondrial (Plasmodium falciparum (isolate 3D7)) (UniProt Q08210); test: inhibition of P. falciparum DHODH – biochemical, C-terminal His tag, absorbance 600 nm, primary screen (AID 1175); settings: PfDHODH enzyme, DCIP absorbance 600 nm; higher = more signal, called active from +8 up or from −8 down;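 note: recombinant parasite enzyme with a five histidine tag at its C terminus; test concentration not given here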
Sequence of Dihydroorotate dehydrogenase (quinone), mitochondrial (Plasmodium falciparum (isolate 3D7)) (Q08210 whole entry, looked up): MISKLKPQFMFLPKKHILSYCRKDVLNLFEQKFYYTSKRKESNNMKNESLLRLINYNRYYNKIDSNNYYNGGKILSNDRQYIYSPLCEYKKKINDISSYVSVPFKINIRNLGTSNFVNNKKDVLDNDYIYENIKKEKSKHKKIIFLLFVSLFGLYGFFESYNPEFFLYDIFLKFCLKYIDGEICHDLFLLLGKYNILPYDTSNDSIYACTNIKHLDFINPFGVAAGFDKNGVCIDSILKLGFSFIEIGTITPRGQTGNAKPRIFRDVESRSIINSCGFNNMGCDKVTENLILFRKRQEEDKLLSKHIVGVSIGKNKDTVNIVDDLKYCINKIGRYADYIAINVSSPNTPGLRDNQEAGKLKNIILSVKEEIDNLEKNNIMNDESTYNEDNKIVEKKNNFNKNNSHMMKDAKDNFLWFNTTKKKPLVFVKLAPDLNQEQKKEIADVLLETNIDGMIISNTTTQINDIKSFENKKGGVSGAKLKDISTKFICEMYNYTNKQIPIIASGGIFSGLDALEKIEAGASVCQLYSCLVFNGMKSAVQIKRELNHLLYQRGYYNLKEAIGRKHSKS

[15] = inhibition of PAO1 biofilm formation – strain PAO1, LB-PBS medium, absorbance 600 nm, primary screen (AID 1176); note: test concentration not given here; settings: P. aeruginosa PAO1 growth/biofilm, A600, 12 h; higher = more signal
[16] = growth modulation of vineyard yeast isolate – strain RM11-1a, OD600, basal, 24 h, primary screen (AID 1177);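 note: cultures grown under basal conditions with no added stressor; test concentration not given here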; settings: S. cerevisiae RM11-1a growth, OD600, 24 h; higher = more signal, called active from +8 up or from −8 down
[17] = growth of efflux-deficient E. coli DRC39 – strain DRC39, OD650, 24 h, E. coli filamentation inducers, primary screen (AID 1178);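 note: growth measured as culture turbidity by optical density at 650 nm; test concentration not given here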; settings: E. coli DRC39 acrAB, higher = more signal, called active from +8 up or from −8 down
[18] = growth of efflux-deficient E. coli DRC39 – strain DRC39, OD650, 48 h, E. coli filamentation inducers, primary screen (AID 1179);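 note: screen aims at cell division blockers that make cells filament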; settings: E. coli DRC39 delta-acrAB growth, higher = more signal, called active from +8 up or from −8 down
[19] = viability profiling in RPMI8226 myeloma cells – cell-based, resazurin fluorescence, basal, 24 h, PK04 Diversity Set, profiling panel (AID 1180); settings: higher = more signal;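 note: RPMI8826 multiple myeloma cell line at 5000 cells per well; test concentration not given here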
[20] = target: E3 ubiquitin-protein ligase XIAP (Homo sapiens) (UniProt P98170); test: small molecules binding XIAP protein – biophysical, small-molecule microarray, fluorescence 635 nm, primary screen (AID 1181); settings: higher = more signal;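 note: score merges 667 nm emission and signal to noise over triplicate slides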
Sequence of E3 ubiquitin-protein ligase XIAP (Homo sapiens) (P98170 whole entry, looked up): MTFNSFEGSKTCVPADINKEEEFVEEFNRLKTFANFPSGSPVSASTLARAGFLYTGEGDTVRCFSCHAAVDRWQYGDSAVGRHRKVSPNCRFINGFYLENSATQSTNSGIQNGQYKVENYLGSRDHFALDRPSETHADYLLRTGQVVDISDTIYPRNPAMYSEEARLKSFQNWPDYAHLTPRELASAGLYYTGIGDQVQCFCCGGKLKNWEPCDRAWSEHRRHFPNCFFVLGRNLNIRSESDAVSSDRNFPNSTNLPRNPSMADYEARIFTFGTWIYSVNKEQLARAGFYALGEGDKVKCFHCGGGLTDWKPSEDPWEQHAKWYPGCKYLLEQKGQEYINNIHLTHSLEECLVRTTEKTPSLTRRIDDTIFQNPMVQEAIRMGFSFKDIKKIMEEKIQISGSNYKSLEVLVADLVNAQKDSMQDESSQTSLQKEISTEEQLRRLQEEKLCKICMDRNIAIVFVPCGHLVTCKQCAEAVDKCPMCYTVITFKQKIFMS

SMILES	z-score [1]	z-score [2]	z-score [3]	z-score [4]	z-score [5]	z-score [6]	z-score [7]	z-score [8]	z-score [9]	z-score [10]	z-score [11]	z-score [12]	z-score [13]	composite z-score [14]	z-score [15]	z-score [16]	z-score [17]	z-score [18]	z-score [19]	composite z-score [20]
COc1cc(OC)c(C(O)C2C=CC3C(=O)N(c4ccccc4)C(=O)C3N2Nc2ccccc2F)cc1Br (stereo not given)	-1.06	-1.41	0.302	-0.303	-0.308	-2.04	-1.17 (inactive)	0.26	-0.645	-0.568 (inactive)	-0.384	-1.22 (inactive)	-0.898 (inactive)	-0.92 (inactive)	1.32 (inactive)	0.298 (inactive)	-0.529 (inactive)	-0.595 (inactive)	-2.08	0.0245
CO[C@H]1O[C@H](CO)[C@@H](OC(=O)Nc2ccc(C(F)(F)F)cc2)[C@H](OC(=O)Nc2ccccc2-c2ccccc2)[C@@H]1OC(=O)Nc1ccccc1-c1ccccc1	-1.34	-0.029	-0.745	-0.413	-0.909	-0.58	0.688 (inactive)	-0.172	-0.35	-1.35 (inactive)	-0.889	0.28 (inactive)	-1.74 (inactive)	0.0823 (inactive)	0.77 (inactive)	1.21 (inactive)	-1 (inactive)	0.0484 (inactive)	-0.94	-0.184
CC(C)=CCN(C(=O)C#Cc1ccccc1)[C@H](CO)c1ccccc1	-3.88	-0.522	-5.06	-3.2	-4.1	-3.07	0.983 (inactive)	-1.24	-2.54	-2.45 (inactive)	-3.85	-0.192 (inactive)	-5.79 (inactive)	0.885 (inactive)	-0.0218 (inactive)	3.26 (inactive)	0.163 (inactive)	-2.57 (inactive)	-5.82	0.165
COc1ccc(C#Cc2ccc3c(c2)[C@]2(C(=O)N3)[C@H](c3ccc(OCCO)cc3)N3[C@H](c4ccccc4)[C@H](c4ccccc4)OC(=O)[C@H]3[C@@H]2C(=O)O)cc1	0.325	1.33	0.712	-3.1	-4.59	-4	-4.96 (inactive)	-1.19	-1.99	0.721 (inactive)	1.24	1.85 (inactive)	-0.103 (inactive)	-12.9 (active)	2.25 (inactive)	1.73 (inactive)	1.22 (inactive)	0.0805 (inactive)	0.149	0.158
